# Assay results from the supplement of paper PMC11417369.
# ± gives the standard deviation of the averaged measurements. Whole data set: some 25,000 sequences, median “ln(normalized median fluorescence intensity)” near 8.6, cut for the highest 2% near 10. Many of the other results were omitted from the sample, so the highest values are more common in it than they were.
# System: PfAP2-EXP AP2 domain (GST-tagged)
# Assay: gcPBM binding intensity (ln(normalized median fluorescence intensity)); higher = stronger DNA binding
# Procedure, shortened: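 Using an Agilent 4 × 180k array, primer-extended double-stranded 36-bp intergenic genomic probes and negative controls were exposed for 1 h to GST-fused P. falciparum DNA-binding domains expressed in E. coli. Binding was carried out in 1× PBS with 1% milk, 0.2 mg/ml BSA, 0.5% salmon testes DNA and 0.03% Triton X-100, and protein was detected with Alexa488 anti-GST antibody and a 488 nm scan. Binding intensity is the highest Masliner-normalised natural-log median intensity across replicate spots of either probe orientation.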
row,Sequence,gcPBM binding intensity (ln)
1,TTATAATAAATATATAAAAAAAAAAAAAAAAAAAAA [CACACA_negctrl_site1639],7.97 ± 0.23
2,AAAAAAAAAGAAAAATGTACATACATAAATATATAT [XGTACX_site5664],8.57 ± 0.45
3,AACATTATAAGACACACACACACATATATATATATA [CACACA_site8259],10.1 ± 0.39
4,TATATATAGAAACACACACACACATATATATATATT [CACACA_site2539],8.73 ± 0.67
5,TAAATACATAAATACACACACATATATTATATATAT [CACACA_site4310],8.62 ± 0.14
6,TATAATCATATATACACACACATATATATATATATA [CACACA_site2168],10.2 ± 0.43
7,TGTATTTTTAACATATGTACGAATAGCACGTGTTAT [XGTACX_site3640],8.89 ± 0.44
8,TATTACACATATTATACACACATATATTATATATAT [CACACA_site4951],8.69 ± 0.25
9,TTTTTATAAAAATGAACACACACATATATATATATA [CACACA_site9160],10.2 ± 0.4
10,ATTATATATGTATAAATATGCTATATATATATATAT [GTGCAC_negctrl_site430],10.3 ± 0.17
11,AAAACATTGTTTATGTGTACATAATTATATTTACAA [XGTACX_site6926],8.45 ± 0.39
12,AAAAAAAAAAAAAAATGTACATAAAAATGATATAAT [XGTACX_site4096],8.7 ± 0.55
13,CACAAGAAAGTTCACACACACACATATATATATATA [CACACA_site6009],10.2 ± 0.18
14,TTATATTATTTTTATACATGCATTTCTATATATTTT [TGCATGCA_site164],9.2 ± 0.3
15,AATATATGTAAATGGACACACACATATATATATATA [CACACA_site9220],10 ± 0.28
16,TTTTTTTTTTTTTAAACATGCAAAATATATAATTTT [TGCATGCA_site633],8.46 ± 0.36
17,AAAAATAAAAAAATGACACACATATATATATATATA [CACACA_site2307],10 ± 0.53
18,TTATTTTATTTTTTTGTGCACATATATATTTATAAA [GTGCAC_site9615],9.15 ± 0.21
19,ATAATATATGAAAGTGGTACACAAAGGAAAATAAAA [XGTACX_site333],9.14 ± 0.57
20,AAAAAAAAAAAAATGTAATTTTTTAATTATTTATAT [GTGCAC_negctrl_site436],7.96 ± 0.43
21,AATACAATATAAAGGTGTACATATATATATATATAT [XGTACX_site68],10.1 ± 0.48
22,ATATAATATATTTTCACACATATTTTATGATGATAA [CACACA_site5614],8.3 ± 0.42

row,Sequence,gcPBM binding intensity (ln)
1,GTTATTTATAGACACACACACATGCATGCACATATA [CACACA_site6204],10.2 ± 0.39
2,ATAAAATCAAAATATACACACAAGGGGGAAAATCAA [CACACA_site2809],8.96 ± 0.42
3,AAATGTTGAAATGATACACACATATATATATATATA [CACACA_site2517],10.3 ± 0.32
4,TATATATAGCATATTTCACACACACCGAATGAATAT [CACACA_site9182],8.64 ± 0.36
5,ATTATTATATAGTGTGCATGCAATATTAATAAAACC [TGCATGCA_site245],10.3 ± 0.4
6,TATATTTATTTATACACATGCATATTTTAAGGGCTC [TGCATGCA_site885],8.72 ± 0.4
7,TAAAAGTTCACCTGTACACACATATAAATATGTACA [CACACA_site6901],8.47 ± 0.33
8,CACACCCACCAACACACACACACACCCACCCATATA [CACACA_site366],8.61 ± 0.57
9,TATTCGTGCAATAATAGTACACTTATAAATTATTCA [XGTACX_site8993],8.595 ± 0.064
10,TTTTATTATTCTTCTCTCTTATATATATATATATAT [CACACA_negctrl_site646],10.2 ± 0.26
11,AAATTAAAATATATATGTACATATATATATATATAT [XGTACX_site7844],10 ± 0.42
12,AAATTTGAAGAATATTGTACGCATAATAATTAAATA [XGTACX_site4300],8.82 ± 0.41
13,GGTTGTATAAGTTTTTGTACATATATATATATATAT [XGTACX_site7487],10.2 ± 0.49
14,TATATATATATATATGTACACACATCAATCATATTA [CACACA_site8594],10.1 ± 0.36
15,TATATATATATAATGTGTACACAAATATATATTATA [XGTACX_site8786],9.74 ± 0.23
16,AAGTACATACATAAAACACACACATATATATATATA [CACACA_site8541],10.2 ± 0.17
17,AATAAATACACATACACACACGACGCTAGTATATGT [CACACA_site6627],8.29 ± 0.4
18,AGGTACTTTTTTAAAACACACATATAATAAATACAC [CACACA_site4730],8.84 ± 0.28
19,TAAAAATTAAAGTGTACACATATATATATATATATA [CACACA_site4781],10.2 ± 0.38
20,TATAAAGCAACTGAAACACACAAATTTTTTTTTTTT [CACACA_site3218],8.04 ± 0.46
21,AAATGTTGAAATGATACACACATATAAATATAAATA [CACACA_site7229],8.53 ± 0.42
22,AGGATACACGGACACACACACATATAGATTTATATA [CACACA_site6552],8.59 ± 0.52

row,Sequence,gcPBM binding intensity (ln)
1,TTTAATAAATAAATAAATAAAATATATTAAAAACCA [CACACA_negctrl_site80],8.38 ± 0.36
2,CATATAAAAGGACACACACACACATATATATATATA [CACACA_site4674],10 ± 0.43
3,TATATATATATATAAGTGCATATAAAAATCGTTCGT,10.3 ± 0.18
4,TATTTATATTTATACACACACACAAAAAAAAAAAAA [CACACA_site6817],8.36 ± 0.57
5,ATCAAAAGAAAACACACACACATACATATATATATA [CACACA_site3795],9.81 ± 0.28
6,ATTATAAATTAAAATACACACATATATACCTAATAT [CACACA_site5541],8.47 ± 0.4
7,TTTTCATTCAATTATATTTATATATATATATATATA [GTGCAC_negctrl_site538],10.2 ± 0.44
8,TATATAGAAAACAAGGCATGCAAATAACAAATTGTG [TGCATGCA_site473],9.85 ± 0.36
9,AGTATATATACACAAGGGGAATACATATACAAAATT [TGCATGCA_negctrl_site244],8.89 ± 0.39
10,TATATATATATATAGGTGCAATATTGAAAAAATATC [GTGCAC_site9535],10.3 ± 0.21
11,TATAATTGTCTTCACACACACATATATATATATATA [CACACA_site2743],10.2 ± 0.29
12,TTATACAACAAGAAAATTATAAAATGTAACATATAT [GTGCAC_negctrl_site406],8.53 ± 0.42
13,AATGAATAATTATTTTGTACATAATATTATATTTAT [XGTACX_site5350],8.34 ± 0.36
14,TACATATACATATACACACACACACCCAAATAAATA [CACACA_site1344],8.86 ± 0.51
15,ATATATATATATATATGTACTAAATATTCATCCTTA [XGTACX_site6039],10.2 ± 0.3
16,TTTTTAATTTTTTGTTGTACATATAATATATTATTA [XGTACX_site4903],8.6 ± 0.27
17,TGTATTATATATGTGTGTACATATTTTTTTTTTTTT [XGTACX_site3351],8.47 ± 0.34
18,TTTTTTTTTTTGTTTTGTACATAAATTGCAACCAAT [XGTACX_site8949],8.73 ± 0.57
19,ATATATATATATATATGTACTAAGAATTCTTTAAAA [XGTACX_site8476],10.3 ± 0.16
20,ATATAAATATAAACATGTACATATATATATATATAT [XGTACX_site2824],10.3 ± 0.79
21,ATTATGTTAATAATATGTACATATATCTACATATAT [XGTACX_site7978],8.37 ± 0.33
22,AAGAAAAGTAAATATGCATGTAGGGTAGGTTATTTT [TGCATGCA_site46],8.94 ± 0.23

row,Sequence,gcPBM binding intensity (ln)
1,TTAATAAACCTTAGATGTACAGTTATATATAAAATA [XGTACX_site6681],8.54 ± 0.52
2,TAAATATATATAACATGTACATAAAATATATATATA [XGTACX_site4431],9.53 ± 0.13
3,TAAAATGTAATCTGAACACACATATTTTTTTAATAT [CACACA_site1768],8.12 ± 0.52
4,AATAAATTATATATCACACATATATATTTATATTTA [CACACA_site5964],8.13 ± 0.23
5,AGAATTATATACACAAGTACATAATGACATATATAT [XGTACX_site5617],8.42 ± 0.35
6,TATATACATAAAATTTGTACATATATATATATATAT [XGTACX_site3214],10.1 ± 0.51
7,TTCATTATTATTAACATACACACGTGTTATATACAC [CACACA_site4112],8.66 ± 0.41
8,ATTTTTTTTTTTTTTTTGGGGGGGTATACTTTTAAA [CACACA_negctrl_site1020],11.2 ± 0.18
9,TATATACATTTTTATGTGCACATTTTATTTTTAAAT,9.15 ± 0.31
10,TATAAGAGAAGAAGAAAAAAAAGGTTTCTATAGAAA [XGTACX_negctrl_site421],8.76 ± 0.52
11,AATAATAATAGTAATATGTACATATATATATATATA [TGCATGCA_negctrl_site542],10.1 ± 0.33
12,CATATTTTTTCTTAAACACACACATATATATATATA [CACACA_site8920],10.1 ± 0.41
13,TTATTCTTTAACTAAAATTATATATATATATTATAC [CACACA_negctrl_site1597],8.38 ± 0.34
14,TTATCATTTTAAATCACACACATATATATATATATA [CACACA_site2849],10.1 ± 0.49
15,AAAAAAAAAATTGAAAGTACACAAATGGGGTATTAT [XGTACX_site3960],8.75 ± 0.35
16,ATAATAATAGTAATATGTACATATATATATATATAT [XGTACX_site7437],10.2 ± 0.53
17,AAAATAAAAATAACAACACACATATACTATAATATT [CACACA_site2769],8.7 ± 0.46
18,AAAAATAAAATATATACACACATATATATATATATA [CACACA_site2943],10.2 ± 0.64
19,AGGATAATATACAAAAGTACATAAAACTAAAAAAAC [XGTACX_site605],9.01 ± 0.24
20,AAGAAATAAATACATACACACATATATATATATATA [CACACA_site3362],10 ± 0.34
21,CCATTCAAATTTCGCACACACATACAAAAAAAAAAA [CACACA_site3093],8.59 ± 0.42
22,CATAAACTTTATAACACACACTTATAAATATAAATA [CACACA_site6646],8.41 ± 0.4
